HIF-2a block = HIF-2a inhibition; 786-0 RCC cells HIF-2a reporter, luciferase luminescence, overnight; inhibition, % at 18.8 µM; hit rate 0.72% among 360,000;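 active means inhibition of the luminescence signal of 40% or more relative to plate controls, in a single-dose primary screen at 18.75 µM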
CF NFkB block = cystic fibrosis NF-kB activation inhibition. AID 588850. KKLEB NF-kB-GFP reporter, PAF-induced, GFP fluorescence overnight. inhibition, % at 5 µM. hit rate 0.86% among 360,000;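 active means at least 50% inhibition at 5 µM, scaled per plate between neutral and stimulator controls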;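 further: PAF is a Pseudomonas aeruginosa culture filtrate used as stimulus; plate controls were PAF-stimulated DMSO wells for no effect and unstimulated DMSO wells for full effect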
Shn3 3UTR inh = reduces Shn3 3'UTR luciferase signal in osteoblasts; Clone20 osteoblast Shn3 3'UTR firefly luciferase, 24 h; hit rate 0.52% among 360,000; inhibition, % at 12.5 µM;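 active means mean inhibition of at least 75% with every replicate also reaching 75%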;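 further: 0% = median of neutral control wells and 100% = pilot-screen positive control compound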
Peg3 promoter = Peg3 promoter activity inhibition | HeLa PEG-Prom luciferase reporter, luminescence, overnight | inhibition, % at 20 µM | hit rate 1.7% among 360,000 | AID 588405;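 active means inhibition of at least 50% at 20 µM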
MITF TRPM1 inh = inhibitors of MITF-driven TRPM1 promoter in melanoma cells. SK-MEL-5 TRPM1 promoter luciferase, 24 h. inhibition, % at 12.5 µM. hit rate 0.83% among 330,000;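 active means mean inhibition across replicates of 60% or more, whatever share of single replicates reaches that level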
KKLEB cytotox = CF airway cell cytotoxicity counter-screen | activity change (cytotoxicity), % at 5 µM | AID 602141 | hit rate 0.36% among 360,000 | KKLEB CF airway cells viability, ATPlite luminescence, overnight; stronger effect = lower value; cells stimulated with P. aeruginosa culture filtrate;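 active means corrected activity change at or below -50% at 5 µM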
The depositor's hits bear a star. In the library only some 2.8% were active in any assay of this set; here they are far more common.

Results for CCc1ccccc1NC(=O)CN(C)C(=O)Cn1cnc2ccc(Cl)cc2c1=O ?
HIF-2a block: 3.7; CF NFkB block: -26.5; Shn3 3UTR inh: 2.1; Peg3 promoter: 10.2; MITF TRPM1 inh: -2.6; KKLEB cytotox: 15.7

How did CCCc1nc(NCCO)c(C#N)c2c1CCCC2 do in these assays?
HIF-2a block: 8.5; CF NFkB block: 6.1; Shn3 3UTR inh: -3.7; Peg3 promoter: 9.5; KKLEB cytotox: 5.6

Results for CC(C)CN(C(=O)COC(=O)c1cccs1)c1c(N)n(Cc2ccccc2)c(=O)[nH]c1=O ?
HIF-2a block: 11.7; CF NFkB block: 28.3; Shn3 3UTR inh: 1.5; Peg3 promoter: 8.7; KKLEB cytotox: -8.9

What do the screens show for `COC(=O)c1sc(N2C(=O)c3oc4ccccc4c(=O)c3C2c2cccc(O)c2)nc1C` (stereo not drawn)?
HIF-2a block: 11.3; CF NFkB block: 0.4; Shn3 3UTR inh: 25.8; Peg3 promoter: 52.2*; MITF TRPM1 inh: -23.4; KKLEB cytotox: -0.9

Results for CCCn1nc(C(=O)Oc2ccc3c(C)cc(=O)oc3c2)c2ccccc2c1=O ?
HIF-2a block: 15.8; CF NFkB block: 20.3; Shn3 3UTR inh: -27.3; Peg3 promoter: 26.9; MITF TRPM1 inh: 3.4; KKLEB cytotox: -6.6

How did O=C(NNC(=O)c1sccc1-n1cccc1)Nc1ccc(F)cc1 do in these assays?
HIF-2a block: 4.9; CF NFkB block: 1.8; Shn3 3UTR inh: -4.8; Peg3 promoter: 4.8; MITF TRPM1 inh: -6.5; KKLEB cytotox: 2.7

Results for Cc1cccc(N2CC(O)(c3cccs3)[N+]3=C2CCCC3)c1C (stereo not drawn) ?
HIF-2a block: 22.5; CF NFkB block: -6.8; Shn3 3UTR inh: 90.0*; Peg3 promoter: 0.3; MITF TRPM1 inh: -7.3; KKLEB cytotox: 1.3

Results for Cc1cc(C)n(-c2nc(SCC(=O)O)c3c4c(sc3n2)COC(C)(C)C4)n1 ?
HIF-2a block: 9.3; CF NFkB block: -3.7; Shn3 3UTR inh: 0.5; Peg3 promoter: 21.2; MITF TRPM1 inh: -11.1; KKLEB cytotox: 1.9

Results for COCCCN1C(=O)C(CC(=O)NCC2CCCCC2)CC(C(=O)N2CCOCC2)=C1C (stereo not drawn) ?
HIF-2a block: 3.5; CF NFkB block: -27.4; Shn3 3UTR inh: -10.9; Peg3 promoter: 7.3; KKLEB cytotox: 14.5

How did Cc1cc2nc(C)n(CCCNC(=O)Nc3cccc4ccccc34)c2cc1C do in these assays?
HIF-2a block: -0.8; CF NFkB block: -6.2; Shn3 3UTR inh: 87.4*; Peg3 promoter: 3.1; MITF TRPM1 inh: 24.5; KKLEB cytotox: 7.7

How did COC(=O)[C@@]1(Cc2ccccc2)[C@@H]2C(=CC(=O)[C@H]2CC(=O)C(=O)N(C)C)CN1C(=O)c1ccccc1 do in these assays?
HIF-2a block: 67.8*; CF NFkB block: 14.1; Shn3 3UTR inh: 37.7; Peg3 promoter: 8.7; MITF TRPM1 inh: 46.5; KKLEB cytotox: 14.3

Results for Cc1ccc(NC(=O)CSc2nnc(-c3ccc(S(=O)(=O)N4CCCC4)cc3)o2)cc1C ?
HIF-2a block: 5.6; CF NFkB block: -3.5; Shn3 3UTR inh: 13.8; Peg3 promoter: 60.1*; MITF TRPM1 inh: 14.1; KKLEB cytotox: 4.1

Results for CCC(C)NCCOc1ccc(C(C)(C)c2ccccc2)cc1 (stereo not drawn) ?
HIF-2a block: 8.4; CF NFkB block: 33.0; Shn3 3UTR inh: -5.6; Peg3 promoter: 80.7*; MITF TRPM1 inh: 5.2; KKLEB cytotox: -20.1

Results for COc1ccc(Cc2[nH]n3c(=O)cc(C(C)C)nc3c2-c2ccccc2)cc1 ?
HIF-2a block: 21.7; CF NFkB block: 9.1; Shn3 3UTR inh: 60.3; Peg3 promoter: 52.2*; MITF TRPM1 inh: 22.8; KKLEB cytotox: -5.9

Results for Cc1cc2c(=Cc3ccc(N(C)C)cc3)c3ccccc3n2[n+]1C ?
HIF-2a block: 68.9*; CF NFkB block: -131.9; Shn3 3UTR inh: 77.9; Peg3 promoter: 97.0*; MITF TRPM1 inh: 100.5*; KKLEB cytotox: 7.3

What do the screens show for `CCn1c(/C=C/N(C(C)=O)c2ccccc2)[n+](CCCS(=O)(=O)[O-])c2cc(Cl)c(Cl)cc21`?
HIF-2a block: 8.2; CF NFkB block: 0.5; Shn3 3UTR inh: -12.3; Peg3 promoter: -12.0; MITF TRPM1 inh: 16.6; KKLEB cytotox: 4.6

How did CSc1ccc(CN2CCC(CO)(Cc3ccc(Cl)cc3)CC2)cc1 do in these assays?
HIF-2a block: 17.4; CF NFkB block: 1.7; Shn3 3UTR inh: 11.5; Peg3 promoter: 73.4*; MITF TRPM1 inh: 21.5; KKLEB cytotox: -18.1

How did Cc1cc(C)c2c(N)c(C(=O)NN3CC(=O)N(c4cccc(Cl)c4)CC3=O)sc2n1 do in these assays?
HIF-2a block: 18.5; CF NFkB block: -7.7; Shn3 3UTR inh: 1.4; Peg3 promoter: 10.2; MITF TRPM1 inh: 0.8; KKLEB cytotox: 6.0

How did O=C(NN=C(c1ccccc1)c1ccccn1)c1ccccc1 do in these assays?
HIF-2a block: 7.7; CF NFkB block: -20.6; Shn3 3UTR inh: 83.9*; Peg3 promoter: 46.5; MITF TRPM1 inh: 66.7*; KKLEB cytotox: 8.1

What do the screens show for `CCn1c(C)[n+](CC(O)COCC2CC=CCC2)c2ccccc21` (stereo not drawn)?
HIF-2a block: -5.1; CF NFkB block: 17.7; Shn3 3UTR inh: -13.1; Peg3 promoter: 5.4; MITF TRPM1 inh: 19.1; KKLEB cytotox: -3.7

How did CC(C)Cc1nc(Cl)c(C#N)c2c1CCCC2 do in these assays?
HIF-2a block: 17.2; CF NFkB block: 35.5; Shn3 3UTR inh: -4.7; Peg3 promoter: 18.2; MITF TRPM1 inh: 0.3; KKLEB cytotox: 2.5

What do the screens show for `O=C(CCl)N1CCN2C(=O)c3ccccc3C12c1ccc(Cl)cc1` (stereo not drawn)?
HIF-2a block: 19.6; CF NFkB block: 18.7; Shn3 3UTR inh: -11.3; Peg3 promoter: 87.5*; MITF TRPM1 inh: 55.5; KKLEB cytotox: 1.4

How did COc1ccc(C(CNC(=O)C(C)(C)Oc2ccc(Cl)cc2)N2CCOCC2)cc1 (stereo not drawn) do in these assays?
HIF-2a block: 10.6; CF NFkB block: 2.8; Shn3 3UTR inh: -14.8; Peg3 promoter: 17.7; MITF TRPM1 inh: 10.3; KKLEB cytotox: -12.4

Results for CCOC(CNC(=O)C(=O)Nc1cc2c3c(c1)CCC(=O)N3CCC2)OCC ?
HIF-2a block: -1.5; CF NFkB block: -22.2; Shn3 3UTR inh: 2.6; Peg3 promoter: -18.1; MITF TRPM1 inh: 5.9; KKLEB cytotox: 2.4

How did CN(C)CCCN=c1cc(-c2ccccc2)oc2ccc(Cl)cc12 do in these assays?
HIF-2a block: -250.9; CF NFkB block: -19.6; Shn3 3UTR inh: -46.7; Peg3 promoter: 99.7*; MITF TRPM1 inh: -78.3; KKLEB cytotox: -3.7

Results for Cc1ccc(C(NC(=O)N2CCCCC2)=C(Cl)Cl)cc1F ?
HIF-2a block: 0.0; CF NFkB block: 4.6; Shn3 3UTR inh: -49.7; Peg3 promoter: 53.0*; MITF TRPM1 inh: 26.1; KKLEB cytotox: 6.2

What do the screens show for `COc1ccc2nc(NC(=O)c3cccc(-c4cc5ccccc5oc4=O)c3)sc2c1`?
HIF-2a block: -95.3; CF NFkB block: 59.6*; Shn3 3UTR inh: -22.4; Peg3 promoter: 99.1*; MITF TRPM1 inh: 2.5; KKLEB cytotox: -53.8*

Results for c1ccc(CN2CCC3CC2c2c3cccc2N2CCOCC2)cc1 (stereo not drawn) ?
HIF-2a block: 0.1; CF NFkB block: 8.3; Shn3 3UTR inh: -16.1; Peg3 promoter: 5.4; KKLEB cytotox: -5.2

Source: PubChem
